# Measured values as given in publication PMC7862700, “An all-to-all approach to the identification of sequence-specific readers for epigenetic DNA modifications on cytosine”.
# Columns and labels:
# Experiment in all cases: DAPPL (digital affinity profiling via proximity ligation, sequencing); 10 mM Tris-HCl pH 7.5, 50 mM NaCl, 1 mM DTT, 4% glycerol, room temperature, 30 min; GST-TFs on glutathione beads, 16-mer random dsDNA library, 0.1% formaldehyde crosslink after washing; high values mean tight binding
# [1] = molecular target: T1, FLI1 (Homo sapiens, UniProt Q01543 1-452); conditions: protein: recombinant; tags: N-terminal GST; dsDNA, one strand shown
# T1 sequence: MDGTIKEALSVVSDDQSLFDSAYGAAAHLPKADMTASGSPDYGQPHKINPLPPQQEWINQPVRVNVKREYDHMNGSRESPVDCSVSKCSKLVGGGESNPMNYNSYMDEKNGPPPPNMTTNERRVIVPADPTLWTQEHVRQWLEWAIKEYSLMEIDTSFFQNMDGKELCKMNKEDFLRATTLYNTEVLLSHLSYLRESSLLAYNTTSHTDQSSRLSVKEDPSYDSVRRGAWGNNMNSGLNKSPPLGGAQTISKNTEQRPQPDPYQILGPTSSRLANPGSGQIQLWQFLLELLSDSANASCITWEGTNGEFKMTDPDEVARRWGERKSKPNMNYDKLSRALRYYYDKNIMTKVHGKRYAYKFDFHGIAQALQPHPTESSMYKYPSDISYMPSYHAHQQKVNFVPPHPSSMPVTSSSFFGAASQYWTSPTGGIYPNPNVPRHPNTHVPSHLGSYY
# Method in brief: (§1)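 The binding signal reported is, for every hexamer, its read frequency for a factor over its read frequency for the tag-only sample. Reads came from pools of yeast-expressed, GST-fused human transcription factors on glutathione beads, barcoded with DNA and mixed with that sample, which were incubated with 200 nmole of a random double-stranded 16-mer DNA library in Tris/NaCl/DTT/glycerol buffer at room temperature for 30 min. After washing, the pools were crosslinked with 0.1% formaldehyde, proximity-ligated with BsaI/T4 ligase for 1 h at 37 °C, PCR-amplified and sequenced on an Illumina NextSeq500.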
# [2] = molecular target: T2, ELK1 (Homo sapiens, UniProt P19419 1-428); conditions: protein: recombinant; tags: N-terminal GST; dsDNA, one strand shown
# T2 sequence: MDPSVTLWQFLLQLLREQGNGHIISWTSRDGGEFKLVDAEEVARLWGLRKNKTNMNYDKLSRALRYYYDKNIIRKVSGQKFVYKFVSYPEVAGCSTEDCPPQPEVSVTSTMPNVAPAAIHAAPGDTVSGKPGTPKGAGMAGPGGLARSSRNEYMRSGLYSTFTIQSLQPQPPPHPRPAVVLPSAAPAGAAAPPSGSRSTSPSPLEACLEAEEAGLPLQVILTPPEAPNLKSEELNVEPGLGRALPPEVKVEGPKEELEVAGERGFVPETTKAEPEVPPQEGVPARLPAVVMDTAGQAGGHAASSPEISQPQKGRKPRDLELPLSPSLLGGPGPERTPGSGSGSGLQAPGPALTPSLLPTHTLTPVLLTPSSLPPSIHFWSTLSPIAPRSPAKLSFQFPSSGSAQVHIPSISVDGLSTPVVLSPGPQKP
# Method in brief: as §1
# [3] = molecular target: T3, GABPA (Homo sapiens, UniProt Q06546 1-454); conditions: protein: recombinant; tags: N-terminal GST; dsDNA, one strand shown
# T3 sequence: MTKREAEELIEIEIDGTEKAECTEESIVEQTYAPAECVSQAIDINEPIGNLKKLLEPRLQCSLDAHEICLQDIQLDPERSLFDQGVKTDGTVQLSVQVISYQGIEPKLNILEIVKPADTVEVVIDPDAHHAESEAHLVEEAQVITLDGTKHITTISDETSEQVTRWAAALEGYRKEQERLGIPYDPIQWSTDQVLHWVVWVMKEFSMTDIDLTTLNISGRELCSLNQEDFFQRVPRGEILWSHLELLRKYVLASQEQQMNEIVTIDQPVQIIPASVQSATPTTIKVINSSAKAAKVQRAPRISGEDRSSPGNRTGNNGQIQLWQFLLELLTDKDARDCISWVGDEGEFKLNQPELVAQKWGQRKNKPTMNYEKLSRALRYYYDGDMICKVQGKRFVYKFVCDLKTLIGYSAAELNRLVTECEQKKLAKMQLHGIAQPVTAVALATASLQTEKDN
# Method in brief: as §1
# [4] = molecular target: T4, ERG (Homo sapiens, UniProt P11308 1-479); conditions: protein: recombinant; tags: N-terminal GST; dsDNA, one strand shown
# T4 sequence: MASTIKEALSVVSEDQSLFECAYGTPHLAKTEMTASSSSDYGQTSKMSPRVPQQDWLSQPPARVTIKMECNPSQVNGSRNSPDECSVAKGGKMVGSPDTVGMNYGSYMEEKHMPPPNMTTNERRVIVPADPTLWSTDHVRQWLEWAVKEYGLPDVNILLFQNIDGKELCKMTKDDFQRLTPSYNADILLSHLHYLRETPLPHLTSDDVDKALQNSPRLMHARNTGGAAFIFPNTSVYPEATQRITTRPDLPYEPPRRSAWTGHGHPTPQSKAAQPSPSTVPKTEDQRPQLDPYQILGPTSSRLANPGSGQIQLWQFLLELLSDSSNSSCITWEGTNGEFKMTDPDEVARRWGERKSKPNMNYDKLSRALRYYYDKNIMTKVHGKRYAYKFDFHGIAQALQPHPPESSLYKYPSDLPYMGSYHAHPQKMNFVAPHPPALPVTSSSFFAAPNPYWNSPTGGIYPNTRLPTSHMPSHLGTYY
# Method in brief: as §1
# [5] = molecular target: ELF1 (Homo sapiens, UniProt P32519 1-619); conditions: protein: recombinant; tags: N-terminal GST; dsDNA, one strand shown
# Method in brief: as §1
# [6] = molecular target: T5, EHF (Homo sapiens, UniProt Q9NZC4 1-300); conditions: protein: recombinant; tags: N-terminal GST; dsDNA, one strand shown
# T5 sequence: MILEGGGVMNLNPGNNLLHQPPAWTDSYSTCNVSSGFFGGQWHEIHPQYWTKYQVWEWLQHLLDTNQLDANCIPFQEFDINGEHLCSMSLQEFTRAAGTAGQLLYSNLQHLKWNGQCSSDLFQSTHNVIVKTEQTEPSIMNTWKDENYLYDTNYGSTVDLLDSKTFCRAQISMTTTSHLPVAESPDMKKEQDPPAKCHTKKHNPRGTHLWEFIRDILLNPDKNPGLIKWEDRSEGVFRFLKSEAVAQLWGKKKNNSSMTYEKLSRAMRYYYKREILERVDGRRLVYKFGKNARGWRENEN
# Method in brief: as §1
# [7] = molecular target: SPI1 (Homo sapiens, UniProt P17947 1-270); conditions: protein: recombinant; tags: N-terminal GST; dsDNA, one strand shown
# Method in brief: as §1
# [8] = molecular target: SPIB (Homo sapiens, UniProt Q01892 1-262); conditions: protein: recombinant; tags: N-terminal GST; dsDNA, one strand shown
# Method in brief: as §1
# [9] = molecular target: T6, ELK3 (Homo sapiens, UniProt P41970 1-407); conditions: protein: recombinant; tags: N-terminal GST; dsDNA, one strand shown
# T6 sequence: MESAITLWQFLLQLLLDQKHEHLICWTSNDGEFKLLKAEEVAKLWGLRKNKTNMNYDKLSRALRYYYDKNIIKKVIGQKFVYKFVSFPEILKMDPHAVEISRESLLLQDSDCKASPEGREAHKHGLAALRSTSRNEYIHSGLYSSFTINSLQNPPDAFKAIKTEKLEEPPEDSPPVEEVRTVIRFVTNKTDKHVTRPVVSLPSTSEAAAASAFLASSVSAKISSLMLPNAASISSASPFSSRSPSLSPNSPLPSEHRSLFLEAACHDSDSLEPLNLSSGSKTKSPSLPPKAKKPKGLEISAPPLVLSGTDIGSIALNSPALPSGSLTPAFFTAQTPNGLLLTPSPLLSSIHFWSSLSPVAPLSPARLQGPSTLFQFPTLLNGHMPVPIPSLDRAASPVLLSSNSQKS
# Method in brief: as §1
# [10] = molecular target: T7, FEV (Homo sapiens, UniProt Q99581 1-238); conditions: protein: recombinant; tags: N-terminal GST; dsDNA, one strand shown
# T7 sequence: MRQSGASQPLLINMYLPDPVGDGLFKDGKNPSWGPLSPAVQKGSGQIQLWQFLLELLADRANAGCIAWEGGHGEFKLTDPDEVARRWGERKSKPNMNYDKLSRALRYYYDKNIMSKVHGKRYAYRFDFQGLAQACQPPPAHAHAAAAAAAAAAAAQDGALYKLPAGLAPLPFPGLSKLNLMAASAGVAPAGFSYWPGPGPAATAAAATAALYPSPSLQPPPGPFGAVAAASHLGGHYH
# Method in brief: as §1
# [11] = molecular target: ETV5 (Homo sapiens, UniProt P41161 1-510); conditions: protein: recombinant; tags: N-terminal GST; dsDNA, one strand shown
# Method in brief: as §1
# [12] = molecular target: HSF1 (Homo sapiens, UniProt Q00613 1-529); conditions: protein: recombinant; tags: N-terminal GST; chain copies: 3; dsDNA, one strand shown
# Method in brief: as §1
# [13] = molecular target: T8, SPIC (Homo sapiens, UniProt Q8N5J4 1-248); conditions: protein: recombinant; tags: N-terminal GST; dsDNA, one strand shown
# T8 sequence: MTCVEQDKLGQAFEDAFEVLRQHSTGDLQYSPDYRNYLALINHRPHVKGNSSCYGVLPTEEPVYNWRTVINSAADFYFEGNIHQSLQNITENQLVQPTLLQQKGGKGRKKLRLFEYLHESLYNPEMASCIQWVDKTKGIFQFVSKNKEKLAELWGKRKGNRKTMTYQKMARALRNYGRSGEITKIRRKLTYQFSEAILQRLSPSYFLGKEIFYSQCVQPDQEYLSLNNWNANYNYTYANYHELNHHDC
# Method in brief: as §1
# [14] = molecular target: ELF4 (Homo sapiens, UniProt Q99607 1-663); conditions: protein: recombinant; tags: N-terminal GST; dsDNA, one strand shown
# Method in brief: as §1
# [15] = molecular target: T9, ELK4 (Homo sapiens, UniProt P28324-2 1-405); conditions: protein: recombinant; tags: N-terminal GST; dsDNA, one strand shown
# T9 sequence: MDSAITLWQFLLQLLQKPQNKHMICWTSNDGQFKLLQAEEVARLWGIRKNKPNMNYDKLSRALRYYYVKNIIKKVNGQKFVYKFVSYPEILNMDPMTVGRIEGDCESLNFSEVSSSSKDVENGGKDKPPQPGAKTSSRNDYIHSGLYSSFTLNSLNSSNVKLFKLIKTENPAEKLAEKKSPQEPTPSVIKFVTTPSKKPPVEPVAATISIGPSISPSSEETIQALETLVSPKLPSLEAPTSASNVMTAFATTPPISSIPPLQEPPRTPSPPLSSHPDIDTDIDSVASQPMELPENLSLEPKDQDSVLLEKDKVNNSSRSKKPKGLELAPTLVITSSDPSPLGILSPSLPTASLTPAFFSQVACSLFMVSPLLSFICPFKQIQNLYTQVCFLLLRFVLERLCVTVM
# Method in brief: as §1
# [16] = molecular target: T10, ETV2 (Homo sapiens, UniProt O00321 1-342); conditions: protein: recombinant; tags: N-terminal GST; dsDNA, one strand shown
# T10 sequence: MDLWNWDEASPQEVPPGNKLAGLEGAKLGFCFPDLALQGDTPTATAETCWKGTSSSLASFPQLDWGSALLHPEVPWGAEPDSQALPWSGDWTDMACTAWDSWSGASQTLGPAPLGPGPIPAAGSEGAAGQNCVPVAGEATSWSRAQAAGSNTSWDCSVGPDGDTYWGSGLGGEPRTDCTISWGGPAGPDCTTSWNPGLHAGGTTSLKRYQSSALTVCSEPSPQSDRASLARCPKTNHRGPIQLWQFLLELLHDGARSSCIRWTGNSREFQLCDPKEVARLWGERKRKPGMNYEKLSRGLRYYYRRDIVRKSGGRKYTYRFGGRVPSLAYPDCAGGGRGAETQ
# Method in brief: as §1
# [17] = molecular target: T11, ELF3 (Homo sapiens, UniProt P78545 1-371); conditions: protein: recombinant; tags: N-terminal GST; dsDNA, one strand shown
# T11 sequence: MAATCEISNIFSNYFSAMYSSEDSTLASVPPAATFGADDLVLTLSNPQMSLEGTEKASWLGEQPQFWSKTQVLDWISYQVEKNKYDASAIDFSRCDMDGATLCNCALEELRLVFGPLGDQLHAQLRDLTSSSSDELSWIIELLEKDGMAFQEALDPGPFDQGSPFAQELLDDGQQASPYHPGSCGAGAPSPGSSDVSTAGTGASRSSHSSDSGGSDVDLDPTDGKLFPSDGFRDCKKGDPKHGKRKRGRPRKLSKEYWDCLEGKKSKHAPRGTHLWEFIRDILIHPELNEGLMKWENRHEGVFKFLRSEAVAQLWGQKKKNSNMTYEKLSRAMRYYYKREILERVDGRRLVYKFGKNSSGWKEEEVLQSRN
# Method in brief: as §1
# [18] = molecular target: CRX (Homo sapiens, UniProt O43186 1-299); conditions: protein: recombinant; tags: N-terminal GST; dsDNA, one strand shown
# Method in brief: as §1
# [19] = molecular target: ETV1 (Homo sapiens, UniProt P50549 1-477); conditions: protein: recombinant; tags: N-terminal GST; dsDNA, one strand shown
# Method in brief: as §1
# Chain of HSF1 (Q00613 whole entry): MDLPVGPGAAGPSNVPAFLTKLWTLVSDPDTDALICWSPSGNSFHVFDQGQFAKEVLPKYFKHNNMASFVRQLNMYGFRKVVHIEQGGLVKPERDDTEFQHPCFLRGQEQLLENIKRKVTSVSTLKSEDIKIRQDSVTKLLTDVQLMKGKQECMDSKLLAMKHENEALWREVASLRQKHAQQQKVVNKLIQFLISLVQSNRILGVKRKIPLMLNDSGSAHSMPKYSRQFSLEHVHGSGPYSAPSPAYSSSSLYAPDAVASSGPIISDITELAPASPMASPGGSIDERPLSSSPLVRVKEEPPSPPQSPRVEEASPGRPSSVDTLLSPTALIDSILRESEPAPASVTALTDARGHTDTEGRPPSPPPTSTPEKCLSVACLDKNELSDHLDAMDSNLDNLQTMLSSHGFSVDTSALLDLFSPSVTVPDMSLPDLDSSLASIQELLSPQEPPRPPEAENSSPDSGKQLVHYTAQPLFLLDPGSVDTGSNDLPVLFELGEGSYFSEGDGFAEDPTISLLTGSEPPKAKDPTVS
# Chain of ELF1 (P32519 whole entry): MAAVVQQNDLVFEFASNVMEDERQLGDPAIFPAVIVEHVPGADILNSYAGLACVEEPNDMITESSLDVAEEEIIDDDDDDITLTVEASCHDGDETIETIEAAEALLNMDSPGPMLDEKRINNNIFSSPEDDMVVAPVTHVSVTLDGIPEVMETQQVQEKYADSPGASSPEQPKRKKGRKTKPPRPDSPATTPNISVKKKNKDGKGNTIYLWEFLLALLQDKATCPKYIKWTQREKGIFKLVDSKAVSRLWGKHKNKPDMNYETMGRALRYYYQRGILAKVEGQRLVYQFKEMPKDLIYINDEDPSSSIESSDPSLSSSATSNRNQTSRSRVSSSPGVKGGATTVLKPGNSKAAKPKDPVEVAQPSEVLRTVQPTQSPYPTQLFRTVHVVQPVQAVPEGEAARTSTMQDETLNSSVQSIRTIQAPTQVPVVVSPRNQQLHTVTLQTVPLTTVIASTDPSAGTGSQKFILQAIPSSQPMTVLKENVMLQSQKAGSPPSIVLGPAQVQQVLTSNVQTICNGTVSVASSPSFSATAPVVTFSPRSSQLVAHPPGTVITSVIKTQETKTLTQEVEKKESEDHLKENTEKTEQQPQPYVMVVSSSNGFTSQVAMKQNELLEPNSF
# Chain of CRX (O43186 whole entry): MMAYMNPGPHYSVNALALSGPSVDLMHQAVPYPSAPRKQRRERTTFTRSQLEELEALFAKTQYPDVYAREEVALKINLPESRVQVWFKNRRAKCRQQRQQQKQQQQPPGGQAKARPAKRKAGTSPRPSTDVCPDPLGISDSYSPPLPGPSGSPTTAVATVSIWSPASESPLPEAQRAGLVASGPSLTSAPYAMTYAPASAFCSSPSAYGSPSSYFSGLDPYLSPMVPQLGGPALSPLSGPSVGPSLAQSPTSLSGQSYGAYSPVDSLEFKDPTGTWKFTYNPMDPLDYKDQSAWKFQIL
# Chain of ELF4 (Q99607 whole entry): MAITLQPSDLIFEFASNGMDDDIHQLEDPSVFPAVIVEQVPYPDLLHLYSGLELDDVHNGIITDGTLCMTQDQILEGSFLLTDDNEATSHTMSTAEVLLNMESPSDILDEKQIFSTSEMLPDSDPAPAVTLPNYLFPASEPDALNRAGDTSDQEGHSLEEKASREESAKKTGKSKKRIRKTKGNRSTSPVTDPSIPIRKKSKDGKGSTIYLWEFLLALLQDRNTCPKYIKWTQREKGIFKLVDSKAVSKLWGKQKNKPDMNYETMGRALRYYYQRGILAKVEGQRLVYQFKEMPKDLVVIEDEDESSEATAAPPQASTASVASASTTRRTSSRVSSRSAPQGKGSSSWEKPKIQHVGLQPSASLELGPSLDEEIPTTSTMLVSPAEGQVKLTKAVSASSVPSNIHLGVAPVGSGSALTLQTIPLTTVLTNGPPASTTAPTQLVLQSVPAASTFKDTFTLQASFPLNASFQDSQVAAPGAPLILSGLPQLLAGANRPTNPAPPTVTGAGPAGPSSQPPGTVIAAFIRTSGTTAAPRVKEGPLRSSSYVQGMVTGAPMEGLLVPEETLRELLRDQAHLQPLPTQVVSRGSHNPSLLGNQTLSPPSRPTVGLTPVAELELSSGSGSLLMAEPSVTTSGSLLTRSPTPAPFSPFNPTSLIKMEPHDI
# Chain of SPIB (Q01892 whole entry): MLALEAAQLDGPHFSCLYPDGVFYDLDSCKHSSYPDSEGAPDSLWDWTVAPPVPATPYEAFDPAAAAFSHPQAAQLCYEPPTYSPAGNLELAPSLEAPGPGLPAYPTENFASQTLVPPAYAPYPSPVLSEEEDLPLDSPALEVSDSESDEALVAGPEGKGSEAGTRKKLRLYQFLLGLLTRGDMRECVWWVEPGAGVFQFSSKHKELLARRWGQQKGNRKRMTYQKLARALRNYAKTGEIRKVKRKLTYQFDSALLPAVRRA
# Chain of ETV1 (P50549 whole entry): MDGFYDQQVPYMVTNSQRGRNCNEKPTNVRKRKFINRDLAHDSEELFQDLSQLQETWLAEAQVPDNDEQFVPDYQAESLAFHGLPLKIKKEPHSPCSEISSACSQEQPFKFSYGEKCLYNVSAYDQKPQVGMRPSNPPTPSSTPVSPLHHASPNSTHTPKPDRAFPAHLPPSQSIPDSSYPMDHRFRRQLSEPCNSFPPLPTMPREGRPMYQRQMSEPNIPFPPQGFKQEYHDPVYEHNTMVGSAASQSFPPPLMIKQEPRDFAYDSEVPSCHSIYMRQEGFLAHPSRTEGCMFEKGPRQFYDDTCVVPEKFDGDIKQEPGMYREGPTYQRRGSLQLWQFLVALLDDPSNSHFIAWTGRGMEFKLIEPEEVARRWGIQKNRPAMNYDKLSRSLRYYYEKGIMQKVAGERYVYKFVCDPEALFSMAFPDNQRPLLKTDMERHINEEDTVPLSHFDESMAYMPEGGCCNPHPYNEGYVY
# Chain of ETV5 (P41161 whole entry): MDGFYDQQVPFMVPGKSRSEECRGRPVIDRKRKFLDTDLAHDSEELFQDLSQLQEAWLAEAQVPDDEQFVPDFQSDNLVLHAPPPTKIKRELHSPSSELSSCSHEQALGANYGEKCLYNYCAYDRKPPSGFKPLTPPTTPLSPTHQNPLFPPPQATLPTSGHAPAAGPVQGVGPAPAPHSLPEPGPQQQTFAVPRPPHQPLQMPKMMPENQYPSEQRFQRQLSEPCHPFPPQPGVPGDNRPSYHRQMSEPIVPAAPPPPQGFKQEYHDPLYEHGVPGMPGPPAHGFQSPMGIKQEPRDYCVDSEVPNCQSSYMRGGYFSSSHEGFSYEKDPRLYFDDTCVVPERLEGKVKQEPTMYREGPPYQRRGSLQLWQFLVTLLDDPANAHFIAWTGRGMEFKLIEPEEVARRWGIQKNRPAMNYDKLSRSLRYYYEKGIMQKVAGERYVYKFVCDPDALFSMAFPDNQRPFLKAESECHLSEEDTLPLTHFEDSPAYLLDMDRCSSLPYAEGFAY
sequence,measurement,setting,value
TGCCTT,binding signal,[1],"1.29 fold enrichment (6-mer frequency, TF over GST control)"
same,binding signal,[2],"1.38 fold enrichment (6-mer frequency, TF over GST control)"
same,binding signal,[3],"1.54 fold enrichment (6-mer frequency, TF over GST control)"
same,binding signal,[4],"1.35 fold enrichment (6-mer frequency, TF over GST control)"
same,binding signal,[5],"1.33 fold enrichment (6-mer frequency, TF over GST control)"
same,binding signal,[6],"1.3 fold enrichment (6-mer frequency, TF over GST control)"
same,binding signal,[7],"1.44 fold enrichment (6-mer frequency, TF over GST control)"
same,binding signal,[8],"1.35 fold enrichment (6-mer frequency, TF over GST control)"
same,binding signal,[9],"1.24 fold enrichment (6-mer frequency, TF over GST control)"
same,binding signal,[10],"1.3 fold enrichment (6-mer frequency, TF over GST control)"
same,binding signal,[11],"1.36 fold enrichment (6-mer frequency, TF over GST control)"
same,binding signal,[12],"1.27 fold enrichment (6-mer frequency, TF over GST control)"
same,binding signal,[13],"1.55 fold enrichment (6-mer frequency, TF over GST control)"
same,binding signal,[14],"1.27 fold enrichment (6-mer frequency, TF over GST control)"
same,binding signal,[15],"1.43 fold enrichment (6-mer frequency, TF over GST control)"
same,binding signal,[16],"1.2 fold enrichment (6-mer frequency, TF over GST control)"
same,binding signal,[17],"1.45 fold enrichment (6-mer frequency, TF over GST control)"
same,binding signal,[18],"1.33 fold enrichment (6-mer frequency, TF over GST control)"
same,binding signal,[19],"1.34 fold enrichment (6-mer frequency, TF over GST control)"
